Results filed as inconclusive are left out. Where a call stands in place of a potency, no number is given. Calls of active or inactive are those of the source. Calls follow the shape of the dose curve; as a rule, active = well fitted inhibition curve with a large enough effect; inconclusive = small, poorly fitted or top-dose-only effect; inactive = no such curve, though single readings can be large or run the other way.
Potency is read from the fitted curve at half-maximal effect.

This assay in a line: P-glycoprotein substrates identified in KB-3-1 adenocarcinoma cell line, qHTS therapeutic library screen (AID 1346986). Also: nearly all actives have a fitted effect of over 60% in size.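 Also: potency is for cytotoxicity meaning loss of cell viability.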 The conditions noted are these: KB-3-1 parental cells viability, CellTiter-Glo, 72 h; series mostly up to 44.5 µM. An outline of the steps:
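Viability by CellTiter-Glo after 72 h compound exposure at 37 degree C, 5% CO2. Cytotoxic call: curve class -1.1 to -2.4, maximum response >50%, AC50 < 10 uM, compared across KB-3-1 and P-gp-overexpressing KB-8-5-11.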
For orientation: Quantitative high-throughput screening tests each substance at several concentrations.
Regarding `C=C1C(=O)O[C@@H]2/C=C(\CO)CC/C=C(/C=O)C[C@H](O)[C@@H]12`, the Potency entry was “inactive”.

As for `CC(C)(F)CC(NC(c1ccc(-c2ccc(S(C)(=O)=O)cc2)cc1)C(F)(F)F)C(=O)NC1(C#N)CC1` (centres undefined), the Potency result is “inactive”. Still for that read-out and setting: then `Cc1nc(NC(=O)N2CCCC2C(N)=O)sc1-c1ccnc(C(C)(C)C(F)(F)F)c1` (centres undefined), with 23.1 µM (active); and `C=C1C(=O)O[C@@H]2/C=C(\CO)CC/C=C(\CO)[C@H](OC(C)=O)C(OC(=O)C(C)CC)C12` (some centres undefined), with “inactive”. On to `CC1=C(c2ccc(NC(=O)c3c(F)cccc3F)cc2)CN(c2nccs2)CC1`, for which the Potency entry is “inactive”. On to `C[C@H]1CC[C@@]2(OC1)O[C@H]1CC3[C@@H]4CC[C@@H]5C[C@@H](O[C@@H]6O[C@H](CO)[C@@H](O[C@@H]7O[C@H](CO[C@@H]8OC[C@@H](O)[C@H](O)[C@H]8O)[C@@H](O[C@@H]8O[C@H](CO)[C@H](O)[C@H](O)[C@H]8O)[C@H](O)[C@H]7O)[C@H](O)[C@H]6O)CC[C@]5(C)C4CC[C@]3(C)[C@H]1[C@@H]2C` (some centres undefined), for which the outcome is “inactive [at 9.29 µM]”. For `Cc1nc(C(=O)N2CCC[C@H]2Cc2nnc(-c3ccccc3)o2)c(-c2ccccc2F)s1`, the Potency entry was “inactive”. Still for that read-out and setting: the result for `C=C(C)C1CCC2(C(=O)O)CCC3(C)C(CCC4C5(C)C(C=O)C(O)C(C)(C)C5CCC43C)C12` (centres undefined) reads “inactive”; that for `C=C1C(=O)O[C@@H]2C[C@H](C)[C@@H]3CC(=O)[C@H](O)[C@@]3(C)C[C@H]12`, “inactive”. As to `C=C1C(=O)O[C@@H]2[C@H]1CCC(C)=C(CCC(=O)O)[C@@]2(C)O`, the Potency result was “inactive”. Still for that read-out and setting: the result for `C#Cc1cccc(Nc2nc3cc(C(=O)O)ccc3c3cncnc23)c1` reads 5.8 µM (active); that for `C=C1C(=O)O[C@@H]2C[C@@]3(C)C[C@@H](O)C[C@H](C)C3=C[C@H]12`, “inactive”. Consider `O=C(O)CCc1nccc2c1[nH]c1ccccc12`, for which the Potency result is “inactive”. Regarding `Cn1cc(C2=C(c3coc4ccccc34)C(=O)NC2=O)c2cc(Br)ccc21`, the Potency entry was “inactive”. As to `COc1cc2c(cc1O)C1(Cc3ccc4c(c3C1O)OCO4)[N+](C)([O-])CC2` (centres undefined), the Potency entry was “inactive”. With `CC1(C)CCCC2(C)C1C(OC(=O)/C=C/C=C/C=O)C=C1COC(=O)C12O` (centres undefined), the Potency result was “inactive”. With `NC(=O)c1nc(Nc2ccccc2)sc1NC(=O)C1CCCCC1`, the Potency result is “inactive”. The same measure, in the same setting: the result for `C=C1CC[C@@H]2[C@](C)(CO)[C@H](O)CC[C@@]2(C)[C@@H]1C/C=C1/C(=O)OCC1OC(=O)/C(=C/CO)C(O)C[C@@H]1C(=C)CC[C@@H]2[C@](C)(CO)[C@H](O)CC[C@]21C` (some centres undefined) reads “inactive”.

Turning to `Cc1cccc(N2CCN(C(=O)c3cc(S(=O)(=O)N(C)C)ccc3N3CCCC3)CC2)c1C`, the Potency result is “inactive”.

As to `C=C1CCC2[C@](C)(CCC[C@@]2(C)C=O)[C@H]1CC/C(C)=C/CO` (some centres undefined), the Potency entry was “inactive”. Still for that read-out and setting: then `COc1cc2ncnc(Oc3ccc(CC(=O)Nc4cnn(C(C)C)c4)cc3)c2cc1OC`, with “inactive”. On to `COc1c(C)cc(NC(=O)c2nn(Cc3ccc(F)cc3)c3c2CN(C(=O)c2ccc[nH]2)C[C@]3(C)C(N)=O)cc1C`, for which the outcome was “inactive [at 9.29 µM]”. Take `CN(C)c1cccc(Oc2cnc(Nc3cccc(O)c3)nc2)c1`: the Potency result is “inactive”. As for `COCCCNC(=O)c1ccc(Cn2c(=O)c3ccccc3n(Cc3ccc(C(C)C)cc3)c2=O)cc1`, the Potency entry was “inactive”.

For the molecule `CN1CCc2cc3c(cc2C(=O)Cc2cc4c(cc2C1)OCO4)OCO3`, the Potency result was “inactive”.

As to `Cc1cc2c(F)c(Oc3ncnn4cc(OCC(C)OC(=O)C(C)N)c(C)c34)ccc2[nH]1` (centres undefined), the Potency is 16.4 µM (active). As to `CC1(C)CN(C(=O)c2ccc(-c3cccc4nc(NC(=O)C5CC5)nn34)cc2)C1`, the Potency entry is “inactive”. Still for that read-out and setting: then `O=C(/C=C/c1ccccc1O)O[C@@H]1O[C@H](CO)[C@@H](O)[C@H](O)[C@H]1O`, with “inactive”; and `Fc1ccc(-c2nc(-c3ccccc3F)[nH]c2-c2ccncc2)cc1`, with “inactive”; and `CCOC(=O)CCNc1cc(N2CCc3ccccc3CC2)nc(-c2cccnc2)n1`, with “inactive”. For `C[C@@H]1O[C@@H](O[C@H]2CC[C@@]3(C)C(CC[C@]4(C)C3CC=C3[C@@H]5CC(C)(C)CC[C@]5(C(=O)O[C@@H]5O[C@H](CO)[C@@H](O)[C@H](O)[C@H]5O)CC[C@]34C)[C@]2(C)CO)[C@H](O)[C@H](O[C@@H]2O[C@H](CO)[C@@H](O)[C@H](O)[C@H]2O)[C@H]1O` (some centres undefined), the outcome was “inactive [at 9.29 µM]”. As for `COc1ccc(CN2CCN(CCCSc3cc(C(C)(C)C)c(O)c(C(C)(C)C)c3)CC2)c(OC)c1OC`, the outcome is “inactive [at 9.29 µM]”.

Regarding `CCN(Cc1ccccc1)C(=O)Cn1c(=O)n(C)c2cnc(-c3ccccc3)nc21`, the Potency entry was “inactive”. On to `Cn1ncc(Cl)c1-c1cc(C(=O)N[C@H](CN)Cc2ccc(F)c(F)c2)oc1Cl`, for which the Potency is 11.6 µM (active). As to `CC1(CO)CC(O)[C@]2(C(=O)O)CCC34CC3(C=CC3[C@]5(C)C(CC[C@]34C)C(C)(CO)[C@@H](O)[C@H](O)[C@@H]5O)C2C1` (some centres undefined), the Potency entry was “inactive”.

Consider `COC1C(OC(=O)/C=C/C=C/C=C/C=C/C(=O)O)CCC2(CO2)C1C1(C)OC1CC=C(C)C` (centres undefined), for which the Potency entry is “inactive”.

`C/C(=N\N=C(N)N)c1cc(NC(=O)CCCCCCCCC(=O)Nc2cc(/C(C)=N/N=C(N)N)cc(/C(C)=N/N=C(N)N)c2)cc(/C(C)=N/N=C(N)N)c1`: the Potency was 14.6 µM (active). Still for that read-out and setting: then `COc1ccc(C(=O)O[C@H]2C=COC=C3C=C4C(=O)N(C)C(=S)C(=O)N4[C@@H]32)cc1Oc1cc(C=O)ccc1O`, with “inactive”; and `C=CC(=O)Nc1cccc(Nc2nc(Nc3ccc(NC4CN(CCF)C4)cc3OC)ncc2C(F)(F)F)c1`, with 10.3 µM (active).
